Test systems include SR leukemia; RPMI-8226 leukemia; OVCAR-8 ovarian; OVCAR-5 ovarian; OVCAR-4 ovarian; SK-OV-3 ovarian; IGROV1 ovarian; OVCAR-3 ovarian; HS 578T breast; NCI/ADR-RES ovarian; T-47D breast; BT-549 breast; MDA-MB-435 melanoma; SW-620 colon; MCF7 breast; HCT-116 colon; HCC-2998 colon; KM12 colon; MDA-MB-468 breast.
What all share (assay): NCI-60 one-dose screen, 48 h (100 = growth as untreated, 0 = no growth, -100 = all killed)
What all share (settings): 10 µM unless noted

Each structure is given as a SMILES string. About 83,000 compounds went through this panel and 20% of them were active in at least one assay; those are over-represented in the sample as a whole.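 Testing used 96-well plates and a 48-hour single-concentration exposure. Example: -40 means 40% of the starting cells died.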 Unmarked numbers belong to inactive results. Activity calls are given as the source filed them. Rule for the calls: active = growth percent below 10; inactive = the rest.

As for `COc1ccc(/C=C/C(=O)c2ccc(S(=O)(=O)NCCNc3nc(N(C)C)nc(N4CCOCC4)n3)cc2)cc1`, the growth with SR leukemia was 13.8%; in the experiment on RPMI-8226 leukemia it was 14%; in the experiment on OVCAR-8 ovarian, 98.5%; with OVCAR-5 ovarian, 95.4%; with OVCAR-4 ovarian, 94.1%; in the experiment with SK-OV-3 ovarian, 101%. Moreover, the growth with IGROV1 ovarian was 98.5%; in the experiment on OVCAR-3 ovarian, 100%; in the experiment with HS 578T breast, 104%; in the experiment with NCI/ADR-RES ovarian it was 89.7%; in the experiment with T-47D breast it was 83.5%; in the experiment on BT-549 breast, 105%. Also, the growth with MDA-MB-435 melanoma is 81.8%; with SW-620 colon, 68.7%; with MCF7 breast, 11.8%; in the experiment with HCT-116 colon it was -9.23% (active); with HCC-2998 colon it was 116%; with KM12 colon, 64.8%. In the experiment with MDA-MB-468 breast, the growth was 76.3%.

On to `CN(C)CCCc1ccc(Nc2cnn(C)c(=O)c2Cl)cc1`, for which the growth was 62.2% with SR leukemia; 102% in the experiment on RPMI-8226 leukemia; 106% in the experiment on OVCAR-8 ovarian; 126% with OVCAR-5 ovarian; 100% in the experiment on OVCAR-4 ovarian; 131% with SK-OV-3 ovarian. Besides, the growth was 104% in the experiment on IGROV1 ovarian; 105% with OVCAR-3 ovarian; 105% with HS 578T breast; 109% with NCI/ADR-RES ovarian; 98.2% in the experiment with T-47D breast; 115% in the experiment on BT-549 breast. Also, the growth with MDA-MB-435 melanoma was 97.8%; with SW-620 colon, 109%; in the experiment with MCF7 breast, 80.8%; in the experiment on HCT-116 colon, 95.5%; in the experiment with HCC-2998 colon, 118%; in the experiment with KM12 colon it was 111%. For the same compound, in the experiment on MDA-MB-468 breast, the growth was 82.8%.

Consider `FC(F)(F)CN1CCN(CCn2c(C(F)(F)F)cc3c(Cl)ncnc32)CC1`, for which the growth with SR leukemia is -54.6% (active); with RPMI-8226 leukemia it was -6.12% (active); with OVCAR-8 ovarian, 8.76% (active); in the experiment on OVCAR-5 ovarian, 103%; with OVCAR-4 ovarian it was 21.5%; in the experiment with SK-OV-3 ovarian it was 71.4%. In addition, the growth in the experiment on IGROV1 ovarian is -80.5% (active); with OVCAR-3 ovarian, -47.4% (active); in the experiment with HS 578T breast, 47.4%; in the experiment with NCI/ADR-RES ovarian, 75.1%; with T-47D breast, 59.3%; with BT-549 breast, -27.2% (active). Besides, the growth in the experiment with MDA-MB-435 melanoma was 38.7%; in the experiment with SW-620 colon, 11.3%; with MCF7 breast, 25.3%; with HCT-116 colon, 1.79% (active); in the experiment with HCC-2998 colon, -96.7% (active); with KM12 colon, 70.7%. Also, in the experiment on MDA-MB-468 breast, the growth was -64% (active).

On to `Cc1ccccc1NC(=O)c1cccc(NC(=O)CCl)c1`, for which the growth with SR leukemia is 16.4%; in the experiment with RPMI-8226 leukemia it was 26%; with OVCAR-8 ovarian it was 46.3%; in the experiment with OVCAR-5 ovarian, 70.4%; in the experiment with OVCAR-4 ovarian it was 73.7%; in the experiment with SK-OV-3 ovarian it was 81.3%. The growth was 29.5% in the experiment with IGROV1 ovarian; 49% in the experiment on OVCAR-3 ovarian; 78% in the experiment on HS 578T breast; 38.9% in the experiment with NCI/ADR-RES ovarian; 74.8% with T-47D breast; 39.4% with BT-549 breast. The growth is 72.7% in the experiment on MDA-MB-435 melanoma; 41.7% in the experiment with SW-620 colon; 19.2% in the experiment with MCF7 breast; 27.3% in the experiment on HCT-116 colon; 96.1% in the experiment on HCC-2998 colon; 77.3% in the experiment with KM12 colon. In the experiment with MDA-MB-468 breast, the growth is -0.88% (active).

`O=C(NNC(=S)NC(=O)c1ccccc1)c1ccc(OCc2nc3ccc(Cl)cc3[nH]2)cc1`: the growth was 0.144% (active) in the experiment with SR leukemia; 5.01% (active) in the experiment with RPMI-8226 leukemia; -9.91% (active) with OVCAR-8 ovarian; -43.7% (active) in the experiment with OVCAR-5 ovarian; 16.3% with OVCAR-4 ovarian; -17.5% (active) in the experiment on SK-OV-3 ovarian. Moreover, the growth was -46.5% (active) with IGROV1 ovarian; 10.5% in the experiment on OVCAR-3 ovarian; 3.54% (active) in the experiment with HS 578T breast; -25.3% (active) in the experiment on NCI/ADR-RES ovarian; 10.2% in the experiment with T-47D breast; -51.8% (active) in the experiment on BT-549 breast. The growth was -51.2% (active) in the experiment with MDA-MB-435 melanoma; 19.8% in the experiment with SW-620 colon; 3.67% (active) in the experiment on MCF7 breast; -34.6% (active) with HCT-116 colon; -80.3% (active) with HCC-2998 colon; -3.11% (active) in the experiment on KM12 colon. Also, the growth in the experiment on MDA-MB-468 breast is -41% (active).

Turning to `CC(C)C[C@H](NC(=O)[C@@H]1CCCCCCCCCCC(=O)N[C@@H](CC(=O)N2CCC[C@@H]2C2CCCC2)C(=O)N1)B(O)O`, the growth in the experiment with SR leukemia was -14.3% (active); in the experiment with RPMI-8226 leukemia, 22%; with OVCAR-8 ovarian, -17.4% (active); in the experiment on OVCAR-5 ovarian it was -36.8% (active); in the experiment on OVCAR-4 ovarian, -13% (active); in the experiment on SK-OV-3 ovarian, -7.33% (active). The growth is -58.2% (active) in the experiment on IGROV1 ovarian; -46.5% (active) in the experiment on OVCAR-3 ovarian; 3.6% (active) with HS 578T breast; 1.84% (active) with NCI/ADR-RES ovarian; -20% (active) with T-47D breast; -79.2% (active) in the experiment on BT-549 breast. For the same compound, the growth with MDA-MB-435 melanoma was -57.3% (active); with SW-620 colon, 4.22% (active); in the experiment on MCF7 breast, -28.2% (active); with HCT-116 colon, -80% (active); in the experiment with HCC-2998 colon, -100% (active); in the experiment on KM12 colon, -35.7% (active). In addition, in the experiment with MDA-MB-468 breast, the growth was -70.6% (active).

Consider `COc1cc(NC(=O)CSc2nnc(-c3ccc(-c4nc5ccc(Cl)cc5[nH]4)cc3)o2)cc(OC)c1OC`, for which the growth in the experiment with SR leukemia was 35.7%; in the experiment with RPMI-8226 leukemia it was 25%; in the experiment with OVCAR-8 ovarian, 62.6%; with OVCAR-5 ovarian, 71.4%; with OVCAR-4 ovarian, 64.8%; with SK-OV-3 ovarian it was 109%. For the same compound, the growth with IGROV1 ovarian was 52.7%; in the experiment with OVCAR-3 ovarian it was 21.7%; in the experiment on HS 578T breast, 53.3%; with NCI/ADR-RES ovarian, 63.6%; with T-47D breast it was 41.5%; with BT-549 breast, 70.7%. In addition, the growth in the experiment on MDA-MB-435 melanoma was -20.3% (active); with SW-620 colon, 40.1%; in the experiment on MCF7 breast, 6.03% (active); in the experiment on HCT-116 colon, 33.2%; in the experiment with HCC-2998 colon, 68.9%; with KM12 colon, 30.8%. For the same compound, in the experiment on MDA-MB-468 breast, the growth is 3.14% (active).

The values above are taken from PubChem BioAssay (NCI).
